# According to PubChem BioAssay:
# Active and inactive are the calls of the source.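 How the source made its calls: active means Her2 level under about 52% in both replicate screens, with viability over 70% of control (limit read from the data); inconclusive means Her2 under the limit in one screen only, or viability under 70%; inactive means Her2 level above the set limit.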
# Test system: not listed separately
# Experiment: Her2 expression decrease, cell viability multiplex – SKBR3 breast tumor cells, AlphaScreen, ATP viability, primary screen (AID 461);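 on viability: percent of carrier control wells set as 100% viability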
# Details: SKBR3 Her2 protein level, 18-24 h, measured here: SKBR3 viability, ATP luminescence, at 10 µM
row,SMILES,viability [%]
1,Cn1c(=O)[nH]c(=O)c2[nH]c(NCCCN3CCOCC3)nc21,93.5
2,COc1ccc(CN(Cc2nc3ccccc3c(=O)[nH]2)C(=O)NC2CCCCC2)cc1,95.5
3,O=C(Nc1ccncc1)c1cncc(Br)c1,78
4,COc1ccc(C(=O)Nc2ccc(C)cn2)c(OC)c1,73.5
5,C/C(=N\O)C(C)/[N+]([O-])=C/c1nc(C)c(C)n1O (stereo not given),95.5
6,CCC(C)(C)NC(=O)C(c1ccco1)N(C(=O)Cn1nnc2ccccc21)c1ccc2c(c1)OCO2 (stereo not given),92.5
7,COc1ccc(OC)c(S(=O)(=O)N2c3ccccc3CC2C)c1 (stereo not given),82.5
8,O=C(COc1ccccc1)Nc1ccc(-c2nnc(-c3ccco3)o2)cc1,128
9,Cc1ccc(-c2noc(CCC(=O)NCC3CCN(Cc4cccc(C)c4)CC3)n2)cc1,93.5
10,CCOc1cc(C(=O)N2CCN=C2SC)cc(OCC)c1OCC,91.5
11,COc1ccc(-n2c(=O)c3c4c(sc3n3c(C)nnc23)CCCC4)cc1,78.5
12,COc1ccc(CCNC(=O)c2cc(-c3cc(C)c(C)cc3O)n[nH]2)cc1OC,93.5
13,CCC(Oc1ccc2ccccc2c1)C(=O)O (stereo not given),89.5
14,O=C(O)C1CC=CCC1C(=O)Nc1cc(Cl)ccc1Cl (stereo not given),86
15,O=C(c1cnn2c(C(F)F)cc(C3CC3)nc12)N1CCOCC1,104
16,O=C(CSCCSCC(=O)c1ccco1)c1ccco1,83.5
17,COC(=O)c1ccccc1NC(=O)CSc1nc2c(c(=O)n(C)c(=O)n2C)n1C,86
18,O=c1oc2ccccc2c2c1ncn2-c1ccccc1,100
19,COc1ccc(C2CC(c3ccccc3)Nc3nc(NC(=O)c4cccs4)nn32)cc1 (stereo not given),81.5
20,COC(=O)c1cccc(S(=O)(=O)N2CCN(c3nc4ccccc4s3)CC2)c1,83

row,SMILES,viability [%]
1,COC(=O)CCSCc1cn2cc(Cl)ccc2n1,120
2,O=C(c1ccco1)N1CCN(S(=O)(=O)c2ccc(C3CCCCC3)cc2)CC1,96
3,COc1cccc(C(=O)CN2CCC(NC(=O)NC3CCCCC3)CC2)c1,92
4,CSCCC(NC(=O)c1occc1C)C(=O)O (stereo not given),93.5
5,Cc1cccc(N2CCN(Cc3c(C)n(C)n(-c4ccccc4)c3=O)CC2)c1C,83.5
6,CCOc1cc(C2C(C(=O)OC(C)C)=C(C)N=C3SCCC(=O)N32)ccc1OC(C)=O (stereo not given),93
7,O=C(Cc1cccs1)Nc1ccccc1C(=O)O,109
8,O=C(NCCN1CCOCC1)c1csc2c1CCCC2,97.5
9,O=C(CSc1nc2ccccc2s1)N1CCOCC1,119
10,CC1C(O)=C(c2nc3ccccc3[nH]2)C(=N)N1c1ccccc1 (stereo not given),110
11,Cc1oc(-c2ccccc2F)nc1CS(=O)(=O)CC(=O)N1CCN(Cc2ccccc2)CC1,77.5
12,CSCSC1=C(C#N)C(c2ccc(Cl)cc2)C(C(C)=O)=C(C)N1 (stereo not given),106
13,Cc1ccc2c(c1)CCCN2C(=O)Nc1ccc2c(c1)OCO2,95.5
14,COc1cccc(N2CCN(CC(=O)Nc3nnc(-c4ccccc4)s3)CC2)c1,86
15,CCOC(=O)C1=C(C)NC(SC(C)=O)=NC1c1ccc(OC(C)=O)c(OC)c1 (stereo not given),106
16,C/C=C(\C)c1nnc(NC(=O)C(C)C)s1,92.5
17,Cc1cc(C(=O)CSCc2nnc3n(CCC(C)C)c(=O)c4ccccc4n23)c(C)n1C,99.5
18,COc1cccc(C(=O)NCc2nnc(SCC(=O)Nc3nccs3)n2-c2ccccc2)c1,101
19,O=C(OCC(=O)N1CCc2ccccc21)C1=COCCO1,89.5
20,COc1cccc(Nc2cc(C)nc3ccccc23)c1,77

# Target: Receptor tyrosine-protein kinase erbB-2 (Homo sapiens) (UniProt P04626)
# Sequence (P04626 whole entry, looked up): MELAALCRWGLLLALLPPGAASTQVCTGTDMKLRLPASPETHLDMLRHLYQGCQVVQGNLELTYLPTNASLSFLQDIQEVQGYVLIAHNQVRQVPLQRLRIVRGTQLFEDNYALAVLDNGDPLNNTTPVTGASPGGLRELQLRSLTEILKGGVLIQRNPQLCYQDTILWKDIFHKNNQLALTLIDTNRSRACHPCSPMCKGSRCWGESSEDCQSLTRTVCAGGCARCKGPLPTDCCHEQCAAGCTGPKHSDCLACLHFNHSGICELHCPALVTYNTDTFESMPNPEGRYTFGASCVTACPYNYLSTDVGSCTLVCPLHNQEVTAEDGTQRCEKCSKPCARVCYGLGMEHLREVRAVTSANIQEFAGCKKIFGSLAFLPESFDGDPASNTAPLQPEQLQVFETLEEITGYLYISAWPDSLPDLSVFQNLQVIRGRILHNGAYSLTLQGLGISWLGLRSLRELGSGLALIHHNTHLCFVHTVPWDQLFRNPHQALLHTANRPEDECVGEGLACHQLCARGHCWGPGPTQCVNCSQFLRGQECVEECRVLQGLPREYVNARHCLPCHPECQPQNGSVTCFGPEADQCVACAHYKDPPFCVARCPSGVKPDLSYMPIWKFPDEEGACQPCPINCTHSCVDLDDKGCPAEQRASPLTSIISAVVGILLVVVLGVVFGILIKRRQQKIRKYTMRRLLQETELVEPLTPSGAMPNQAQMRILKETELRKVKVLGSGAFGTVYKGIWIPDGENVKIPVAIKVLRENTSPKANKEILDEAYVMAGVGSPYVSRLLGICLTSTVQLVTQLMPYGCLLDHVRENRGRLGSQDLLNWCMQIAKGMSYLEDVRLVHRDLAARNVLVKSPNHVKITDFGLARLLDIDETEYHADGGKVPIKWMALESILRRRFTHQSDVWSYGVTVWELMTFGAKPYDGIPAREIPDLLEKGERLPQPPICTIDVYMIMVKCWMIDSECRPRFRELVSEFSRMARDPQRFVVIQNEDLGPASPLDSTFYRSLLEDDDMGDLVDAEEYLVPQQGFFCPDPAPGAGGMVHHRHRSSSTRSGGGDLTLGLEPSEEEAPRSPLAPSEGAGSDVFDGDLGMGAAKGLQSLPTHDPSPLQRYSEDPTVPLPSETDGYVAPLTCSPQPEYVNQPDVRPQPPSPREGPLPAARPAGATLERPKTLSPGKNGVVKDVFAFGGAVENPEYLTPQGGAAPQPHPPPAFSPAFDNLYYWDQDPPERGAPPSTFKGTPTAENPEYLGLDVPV
# Experiment: as above
# Details: 18-24 h, at 10 µM, stronger effect = lower value
row,SMILES,Her2 level
1,Cn1c(=O)[nH]c(=O)c2[nH]c(NCCCN3CCOCC3)nc21,85.5% (inactive)
2,COc1ccc(CN(Cc2nc3ccccc3c(=O)[nH]2)C(=O)NC2CCCCC2)cc1,71% (inactive)
3,O=C(Nc1ccncc1)c1cncc(Br)c1,95.5% (inactive)
4,COc1ccc(C(=O)Nc2ccc(C)cn2)c(OC)c1,77% (inactive)
5,C/C(=N\O)C(C)/[N+]([O-])=C/c1nc(C)c(C)n1O (stereo not given),109% (inactive)
6,CCC(C)(C)NC(=O)C(c1ccco1)N(C(=O)Cn1nnc2ccccc21)c1ccc2c(c1)OCO2 (stereo not given),85% (inactive)
7,COc1ccc(OC)c(S(=O)(=O)N2c3ccccc3CC2C)c1 (stereo not given),109% (inactive)
8,O=C(COc1ccccc1)Nc1ccc(-c2nnc(-c3ccco3)o2)cc1,108% (inactive)
9,Cc1ccc(-c2noc(CCC(=O)NCC3CCN(Cc4cccc(C)c4)CC3)n2)cc1,82.5% (inactive)
10,CCOc1cc(C(=O)N2CCN=C2SC)cc(OCC)c1OCC,83% (inactive)
11,COc1ccc(-n2c(=O)c3c4c(sc3n3c(C)nnc23)CCCC4)cc1,94% (inactive)
12,COc1ccc(CCNC(=O)c2cc(-c3cc(C)c(C)cc3O)n[nH]2)cc1OC,87.5% (inactive)
13,CCC(Oc1ccc2ccccc2c1)C(=O)O (stereo not given),98.5% (inactive)
14,O=C(O)C1CC=CCC1C(=O)Nc1cc(Cl)ccc1Cl (stereo not given),100% (inactive)
15,O=C(c1cnn2c(C(F)F)cc(C3CC3)nc12)N1CCOCC1,102% (inactive)
16,O=C(CSCCSCC(=O)c1ccco1)c1ccco1,96% (inactive)
17,COC(=O)c1ccccc1NC(=O)CSc1nc2c(c(=O)n(C)c(=O)n2C)n1C,124% (inactive)
18,O=c1oc2ccccc2c2c1ncn2-c1ccccc1,96% (inactive)
19,COc1ccc(C2CC(c3ccccc3)Nc3nc(NC(=O)c4cccs4)nn32)cc1 (stereo not given),94.5% (inactive)
20,COC(=O)c1cccc(S(=O)(=O)N2CCN(c3nc4ccccc4s3)CC2)c1,92.5% (inactive)

row,SMILES,Her2 level
1,COC(=O)CCSCc1cn2cc(Cl)ccc2n1,106% (inactive)
2,O=C(c1ccco1)N1CCN(S(=O)(=O)c2ccc(C3CCCCC3)cc2)CC1,97.5% (inactive)
3,COc1cccc(C(=O)CN2CCC(NC(=O)NC3CCCCC3)CC2)c1,101% (inactive)
4,CSCCC(NC(=O)c1occc1C)C(=O)O (stereo not given),94.5% (inactive)
5,Cc1cccc(N2CCN(Cc3c(C)n(C)n(-c4ccccc4)c3=O)CC2)c1C,88.5% (inactive)
6,CCOc1cc(C2C(C(=O)OC(C)C)=C(C)N=C3SCCC(=O)N32)ccc1OC(C)=O (stereo not given),78.5% (inactive)
7,O=C(Cc1cccs1)Nc1ccccc1C(=O)O,96.5% (inactive)
8,O=C(NCCN1CCOCC1)c1csc2c1CCCC2,83% (inactive)
9,O=C(CSc1nc2ccccc2s1)N1CCOCC1,106% (inactive)
10,CC1C(O)=C(c2nc3ccccc3[nH]2)C(=N)N1c1ccccc1 (stereo not given),83% (inactive)
11,Cc1oc(-c2ccccc2F)nc1CS(=O)(=O)CC(=O)N1CCN(Cc2ccccc2)CC1,91.5% (inactive)
12,CSCSC1=C(C#N)C(c2ccc(Cl)cc2)C(C(C)=O)=C(C)N1 (stereo not given),94.5% (inactive)
13,Cc1ccc2c(c1)CCCN2C(=O)Nc1ccc2c(c1)OCO2,79% (inactive)
14,COc1cccc(N2CCN(CC(=O)Nc3nnc(-c4ccccc4)s3)CC2)c1,86% (inactive)
15,CCOC(=O)C1=C(C)NC(SC(C)=O)=NC1c1ccc(OC(C)=O)c(OC)c1 (stereo not given),95.5% (inactive)
16,C/C=C(\C)c1nnc(NC(=O)C(C)C)s1,82.5% (inactive)
17,Cc1cc(C(=O)CSCc2nnc3n(CCC(C)C)c(=O)c4ccccc4n23)c(C)n1C,84% (inactive)
18,COc1cccc(C(=O)NCc2nnc(SCC(=O)Nc3nccs3)n2-c2ccccc2)c1,108% (inactive)
19,O=C(OCC(=O)N1CCc2ccccc21)C1=COCCO1,90% (inactive)
20,COc1cccc(Nc2cc(C)nc3ccccc23)c1,83% (inactive)
